Results taken from PubChem BioAssay (NCI).
The panel holds about 83,000 compounds, 20% with a hit somewhere; the sample as a whole holds those more often.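 The endpoint reported here, percent growth, reads 100 for growth as untreated, 0 for no net growth and -100 for all cells dead.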 Values without a mark were called inactive. The source made the active and inactive calls. Rule for the calls: active = growth percent below 10; inactive = the rest.

Key:
Experiment in all cases: NCI-60 one-dose screen, 48 h (100 = growth as untreated, 0 = no growth, -100 = all killed)
Conditions in all cases: 10 µM unless noted
RPMI-8226 leukemia = test system: RPMI-8226 leukemia
OVCAR-8 ovarian = test system: OVCAR-8 ovarian
OVCAR-5 ovarian = test system: OVCAR-5 ovarian
OVCAR-4 ovarian = test system: OVCAR-4 ovarian
SK-OV-3 ovarian = test system: SK-OV-3 ovarian
IGROV1 ovarian = test system: IGROV1 ovarian
OVCAR-3 ovarian = test system: OVCAR-3 ovarian
HS 578T breast = test system: HS 578T breast
NCI/ADR-RES ovarian = test system: NCI/ADR-RES ovarian
T-47D breast = test system: T-47D breast
MDA-MB-435 melanoma = test system: MDA-MB-435 melanoma
SW-620 colon = test system: SW-620 colon
MCF7 breast = test system: MCF7 breast
HCT-116 colon = test system: HCT-116 colon
HCC-2998 colon = test system: HCC-2998 colon
KM12 colon = test system: KM12 colon
BT-549 breast = test system: BT-549 breast

Row | Structure (SMILES) | growth (RPMI-8226 leukemia) | growth (OVCAR-8 ovarian) | growth (OVCAR-5 ovarian) | growth (OVCAR-4 ovarian) | growth (SK-OV-3 ovarian) | growth (IGROV1 ovarian) | growth (OVCAR-3 ovarian) | growth (HS 578T breast) | growth (NCI/ADR-RES ovarian) | growth (T-47D breast) | growth (MDA-MB-435 melanoma) | growth (SW-620 colon) | growth (MCF7 breast) | growth (HCT-116 colon) | growth (HCC-2998 colon) | growth (KM12 colon) | growth (BT-549 breast)
1 | CCc1ccccc1-n1c(N)c(C#N)c(-c2ccc(Cl)cc2)c(C#N)c1=O | 84.2% | 111% | 108% | 93.3% | 108% | 87% | 107% | 92.2% | 102% | 101% | 119% | 102% | 103% | 103% | 107% | 95.8% | –
2 | O=C(Cc1ccc(F)c(Cl)c1)Nc1cc(C2(C(F)(F)F)CC2)nn1Cc1ccccc1 | 75.8% | 25.3% | 91.4% | 75% | -13.1% (active) | 62.2% | 63.4% | 26.2% | 56.9% | 64.9% | 87.8% | 82.7% | 81% | 60.4% | – | 85.5% | 77.7%
3 | Cc1ccc2nc(NC(=O)CSc3nc(Cl)c(C#N)c(-c4ccccc4)n3)sc2c1 | 96.9% | 98.3% | 104% | 105% | 95.7% | 93.3% | 107% | 95.9% | – | 89.1% | 98.8% | 103% | 91.7% | 102% | 108% | 110% | 103%
4 | COc1ccc(S(=O)(=O)n2cc(C3OC(c4cc(OC)c(OC)c(OC)c4)=NN3C(C)=O)c3ccccc32)cc1OC (centres undefined) | 61.5% | 80.9% | 85.8% | 77.9% | 96.6% | 83.5% | 112% | 92.3% | 81.7% | 54.7% | 95.4% | 97.9% | 88% | 67.7% | – | 137% | 51.8%
5 | COc1ccc(-c2cc3c4c(nc5ccccc5c4c2)CC(c2cc(OC)c(OC)c(OC)c2)O3)cc1 (centres undefined) | 25.1% | 32% | 18.4% | -9.24% (active) | 20.2% | 52.5% | 41.9% | 13.2% | 41.4% | 14.1% | 56.4% | 37.9% | 61.3% | 1.01% (active) | 43.1% | 60.4% | –
6 | Cc1nc2ccccc2c(/C=C/c2ccc(Cl)cc2)c1C(=O)/C=C/c1cccs1 | 53.4% | 74.9% | 92.6% | 60.7% | 78.5% | 46.6% | 82.2% | 86.7% | 80.7% | 50.1% | 89.3% | 72.4% | 41.9% | 33.9% | – | 81.5% | 90.9%
7 | O=C(Cc1ccc(F)c(Cl)c1)Nc1cc(C2(C(F)(F)F)CC2)nn1CC1CCCCC1 | 4.24% (active) | 8.52% (active) | 0.818% (active) | 13.5% | -19.9% (active) | 24.5% | 6.25% (active) | -0.843% (active) | 4.86% (active) | -0.285% (active) | 3.02% (active) | 12.6% | -0.278% (active) | – | 14.9% | 0.921% (active) | 5.11% (active)
8 | FC(F)(F)c1cc(Nc2ccc3c(OCCCN4CCOCC4)cccc3n2)ccc1Cl | 13.4% | 75.5% | 50.5% | 55.4% | 78.5% | 48.4% | 60.9% | 55% | 56.2% | 48.1% | 62.7% | 1.47% (active) | 17.9% | 10.8% | 34.6% | -0.295% (active) | –
9 | COc1ccc(OC)c(/C=C/C(=O)N/N=C/c2ccc(Cl)cc2)c1 | 21.3% | 21% | 28.4% | 40.2% | -4.93% (active) | 17.9% | -43.4% (active) | -1.72% (active) | 3.82% (active) | 29.5% | -32.4% (active) | 19.9% | 8.93% (active) | 5.72% (active) | 2.34% (active) | 18% | –
